The values that follow come from ChEMBL document CHEMBL3988442, “University of Dundee, Small-Polar-MMV Screening Library” (2021).

For some assays here: Entries with a potency or affinity are not part of this list.

One assay addresses T1, Ubiquitin-activating enzyme e1, putative (Leishmania donovani (strain BPK282A1)) (UniProt E9BSI1).
T1 sequence (whole entry): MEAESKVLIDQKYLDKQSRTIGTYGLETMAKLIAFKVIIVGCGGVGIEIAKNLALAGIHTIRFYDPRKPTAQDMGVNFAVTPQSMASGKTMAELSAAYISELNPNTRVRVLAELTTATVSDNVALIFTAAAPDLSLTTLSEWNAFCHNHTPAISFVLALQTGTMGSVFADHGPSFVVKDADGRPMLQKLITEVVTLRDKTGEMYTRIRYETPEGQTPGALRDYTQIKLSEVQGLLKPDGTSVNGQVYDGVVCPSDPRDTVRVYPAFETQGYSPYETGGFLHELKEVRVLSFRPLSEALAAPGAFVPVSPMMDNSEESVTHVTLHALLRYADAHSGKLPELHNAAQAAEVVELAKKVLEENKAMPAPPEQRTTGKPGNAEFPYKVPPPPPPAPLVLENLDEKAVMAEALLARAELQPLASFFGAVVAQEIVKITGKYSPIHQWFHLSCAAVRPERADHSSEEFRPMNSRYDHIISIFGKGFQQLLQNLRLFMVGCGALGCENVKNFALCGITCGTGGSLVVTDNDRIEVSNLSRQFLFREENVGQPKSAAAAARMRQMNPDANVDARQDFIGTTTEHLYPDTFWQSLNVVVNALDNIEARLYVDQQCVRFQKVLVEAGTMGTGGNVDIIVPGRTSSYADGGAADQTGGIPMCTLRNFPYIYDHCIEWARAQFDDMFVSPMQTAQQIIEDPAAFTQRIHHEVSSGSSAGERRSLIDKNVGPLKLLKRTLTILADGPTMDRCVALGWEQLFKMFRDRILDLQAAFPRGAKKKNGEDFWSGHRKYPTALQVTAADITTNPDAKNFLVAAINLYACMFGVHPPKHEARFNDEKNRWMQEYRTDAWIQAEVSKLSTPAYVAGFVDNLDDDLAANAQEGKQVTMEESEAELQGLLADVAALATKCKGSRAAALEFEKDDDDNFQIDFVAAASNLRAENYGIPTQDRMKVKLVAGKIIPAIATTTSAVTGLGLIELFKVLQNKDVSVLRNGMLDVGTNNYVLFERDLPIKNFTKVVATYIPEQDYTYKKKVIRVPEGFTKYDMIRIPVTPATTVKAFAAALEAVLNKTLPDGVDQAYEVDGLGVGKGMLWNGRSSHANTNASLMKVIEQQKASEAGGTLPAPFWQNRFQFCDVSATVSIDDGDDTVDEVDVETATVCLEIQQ
Kind of assay: Leishmania donovani Ubiquitin Activating Enzyme (LdE1). Conditions: 30 µM. Also on record: scale not given: direction of the effect not stated beside the values. The format is functional.
For `CN(Cc1ccsc1)C(=O)c1cccc(S(=O)(=O)NC(C)(C)C)c1`, the Percent Effect was found to be 23.4%.
For the compound `Clc1snnc1CN1CCCCC1Cn1cncn1` (stereo not given), the Percent Effect was determined as 17.7%.
The same measure, in the same setting: the figure for `O=C(CC1CC1)N1CCC2(CC1)CN(c1ncccn1)CCO2` is 2.67%.
Regarding `CC(C)c1noc(CCC(=O)NC(C)c2nnc3n2CCCCC3)n1` (stereo not given), the Percent Effect was -2.7%.
As for `CC1c2ncc(COc3cccnc3)n2CCN1C(=O)Cc1ccco1` (stereo not given), the Percent Effect stood at 6.67%.
With `COc1cccc(CN(C)S(=O)(=O)N2CCOCC2)c1`, the Percent Effect came out at 13.2%.
As to `Cc1ccc(S(=O)(=O)NC2CNC(=O)C2)cc1C` (stereo not given), the Percent Effect worked out at 8.22%.
Same read-out and setting: for `COCC(O)CN(C)C(=O)NC1CCN(Cc2ccccn2)CC1` (stereo not given) the value was 28.6%; for `O=C(NCc1ccco1)[C@H]1C[C@H]2OCC[C@H]2N(S(=O)(=O)C2CC2)C1`, 8%.
As to `Cc1ncsc1CN1C[C@@H](OCC2CC2)[C@H]2OCCC[C@H]21`, the Percent Effect worked out at 8.11%.
Same read-out and setting: for `COc1ccc(C2Nc3ccccc3C3=NCCCN32)cc1OC` (stereo not given) the value was -2.67%.
Same read-out and setting: for `O=C(NC[C@]12COC[C@H]1CN(Cc1nccs1)C2)N1CCCC1` the value was 9.33%; for `CC(C)c1cc(NC(=O)c2ccc(NC3CC3)nc2)[nH]n1`, 13%; for `O=C(c1cnc(C2CC2)s1)N1CCCC(n2cccn2)C1` (stereo not given), 8.11%.
On the same count and under the same terms, the figure for `O=C1N(c2ccc(Br)cc2)Cc2nc(=O)[nH]n21` is 22.7%; for `COc1ccc(C(=O)N(Cc2cnn(C)c2)C(C)C)cc1Br` it is 0%; for `CCCc1cc(C(=O)N(C)Cc2cccc3ncccc23)n(C)n1` it is 15.6%.
Regarding `Cc1nc(CN2C[C@@H]3CN(C(=O)C4CC4)C[C@@H]3C2=O)cs1`, the Percent Effect was 18.9%.
Same read-out and setting: for `Cc1ccc(NC(=O)NCCCc2n[nH]c(N)c2C#N)cc1` the value was 15.2%.
Take `CS(=O)(=O)NCC(=O)NC1CCc2nccn2C1` (stereo not given): the Percent Effect was 5.33%.
For `CCCN(CC(=O)NC)C(=O)c1ccc(-c2ccsc2)nc1C`, the Percent Effect came out at 6.94%.
On the same count and under the same terms, the figure for `Cc1ccc(C(=O)N2CCc3c(CNS(C)(=O)=O)cncc3C2)o1` is 2.67%; for `Cc1cnn(CCC(=O)N2CCOC(c3nc(C(C)(C)C)n[nH]3)C2)c1` (stereo not given) it is -6.94%; for `COc1cc(C)nc(N2CCN(C(=O)c3ccccc3C)CC2)n1` it is 2.7%.
Still for that read-out and setting: the figure for `COCC1CC2(CCN(C(=O)c3cccn3C)CC2)CN1C(C)C` (stereo not given) is -13.5%.
For `Cc1cc(C(=O)N2C[C@@H]3COC[C@]3(c3nnc(C4CC4)o3)C2)on1`, the Percent Effect came out at 13.3%.
On to `CCOc1nnc(CN2CCC(N(C)Cc3noc(C)n3)C2)s1` (stereo not given), for which the Percent Effect was found to be 13.2%.
Regarding `Cc1cnc(CN(C)C2CCN(CC(=O)Nc3c(C)n[nH]c3C)C2)o1` (stereo not given), the Percent Effect was 20.2%.
Still for that read-out and setting: the figure for `CNC(=O)C1CCN(C(=O)CCn2cccn2)CC1` is 13.5%; for `COCCNC(=O)[C@@H]1CC[C@@H]2[C@@H](CCN2Cc2cnn(C)c2)O1` it is 13.3%.
Still for that read-out and setting: the figure for `Cc1cc(C)n(CC2CCCN2C(=O)CCCc2ccccn2)n1` (stereo not given) is 2.63%.
In the case of `Cc1nccc(-c2cccc(NCC(=O)N3CCNC3=O)c2)n1`, the Percent Effect came to 21.1%.
Still for that read-out and setting: the figure for `O=C(c1cnco1)N1CCCC(Cc2cccc3ncccc23)C1` (stereo not given) is -4.05%.
Take `O=C(NCC(=O)N1CCCCC1)c1ccc(Cl)cc1I`: the Percent Effect came out at 5.41%.
Still for that read-out and setting: the figure for `Cc1cncc(C2CCCN(C(=O)c3scnc3C)C2)n1` (stereo not given) is 1.35%; for `COC1CCN(C(=O)Cc2csc(-c3ncccn3)n2)CC1` it is 10.5%.
Still for that read-out and setting: for `CC(C)Cc1noc(CN2CCOC(Cn3cncn3)C2)n1` (stereo not given) the value was 10.8%; for `Cc1nc(C)n(C2CCCN(C(=O)c3ccccc3C)C2)n1` (stereo not given), 18.2%.
The same measure, in the same setting: for `CCCc1ncc(C(=O)N2CCOC(c3nc(C)n[nH]3)C2)s1` (stereo not given) the value was -3.8%; for `Cc1ccsc1[C@@H]1CCN(C(=O)c2cc3ccccc3[nH]2)C[C@H]1O`, -1.39%.

In another assay the target is AMP-activated protein kinase, AMPK (Homo sapiens) (UniProt P54646+O43741+P54619+Q9UGJ0+Q9Y478+Q13131+Q9UGI9). Kind of assay: AMP-dependent Kinase enzyme assay. An in vitro enzyme assay that detects ADP turnover that is directly proportional to AMPK activity. This uses naive AMPK that is activated during the assay with MK-8722. The format is functional. More on the design: scale not given: direction of the effect not stated beside the values. Conditions: 30 µM.
With `CN(Cc1ccsc1)C(=O)c1cccc(S(=O)(=O)NC(C)(C)C)c1`, the Percent Effect is -6.77%.
The same measure, in the same setting: for `Clc1snnc1CN1CCCCC1Cn1cncn1` (stereo not given) the value was -10.2%.
Same read-out and setting: for `O=C(CC1CC1)N1CCC2(CC1)CN(c1ncccn1)CCO2` the value was 5.17%; for `CC(C)c1noc(CCC(=O)NC(C)c2nnc3n2CCCCC3)n1` (stereo not given), -3.53%; for `CC1c2ncc(COc3cccnc3)n2CCN1C(=O)Cc1ccco1` (stereo not given), 2.02%.
As to `COc1cccc(CN(C)S(=O)(=O)N2CCOCC2)c1`, the Percent Effect stood at 1.96%.
With `Cc1ccc(S(=O)(=O)NC2CNC(=O)C2)cc1C` (stereo not given), the Percent Effect is -5.53%.
For the compound `COCC(O)CN(C)C(=O)NC1CCN(Cc2ccccn2)CC1` (stereo not given), the Percent Effect is -7.26%.
Still for that read-out and setting: the figure for `O=C(NCc1ccco1)[C@H]1C[C@H]2OCC[C@H]2N(S(=O)(=O)C2CC2)C1` is -0.23%; for `Cc1ncsc1CN1C[C@@H](OCC2CC2)[C@H]2OCCC[C@H]21` it is -8.86%.
The same measure, in the same setting: the figure for `COc1ccc(C2Nc3ccccc3C3=NCCCN32)cc1OC` (stereo not given) is 8.31%; for `O=C(NC[C@]12COC[C@H]1CN(Cc1nccs1)C2)N1CCCC1` it is 4.41%.
Still for that read-out and setting: the figure for `CC(C)c1cc(NC(=O)c2ccc(NC3CC3)nc2)[nH]n1` is 111%.
Regarding `O=C(c1cnc(C2CC2)s1)N1CCCC(n2cccn2)C1` (stereo not given), the Percent Effect was -1.44%.
`O=C1N(c2ccc(Br)cc2)Cc2nc(=O)[nH]n21`: the Percent Effect is -2.95%.
The same measure, in the same setting: the figure for `COc1ccc(C(=O)N(Cc2cnn(C)c2)C(C)C)cc1Br` is -7.42%.
The same measure, in the same setting: the figure for `CCCc1cc(C(=O)N(C)Cc2cccc3ncccc23)n(C)n1` is 2.46%; for `Cc1nc(CN2C[C@@H]3CN(C(=O)C4CC4)C[C@@H]3C2=O)cs1` it is 1.84%; for `Cc1ccc(NC(=O)NCCCc2n[nH]c(N)c2C#N)cc1` it is 3.73%.
Still for that read-out and setting: for `CS(=O)(=O)NCC(=O)NC1CCc2nccn2C1` (stereo not given) the value was -3.96%; for `CCCN(CC(=O)NC)C(=O)c1ccc(-c2ccsc2)nc1C`, -2.8%.
With `Cc1ccc(C(=O)N2CCc3c(CNS(C)(=O)=O)cncc3C2)o1`, the Percent Effect worked out at 5.83%.
Take `Cc1cnn(CCC(=O)N2CCOC(c3nc(C(C)(C)C)n[nH]3)C2)c1` (stereo not given): the Percent Effect was determined as 7.25%.
The same measure, in the same setting: for `COc1cc(C)nc(N2CCN(C(=O)c3ccccc3C)CC2)n1` the value was -5.76%.
Still for that read-out and setting: the figure for `COCC1CC2(CCN(C(=O)c3cccn3C)CC2)CN1C(C)C` (stereo not given) is 4.17%; for `Cc1cc(C(=O)N2C[C@@H]3COC[C@]3(c3nnc(C4CC4)o3)C2)on1` it is -3.2%; for `CCOc1nnc(CN2CCC(N(C)Cc3noc(C)n3)C2)s1` (stereo not given) it is -4.92%.
Regarding `Cc1cnc(CN(C)C2CCN(CC(=O)Nc3c(C)n[nH]c3C)C2)o1` (stereo not given), the Percent Effect worked out at 14.2%.
With `CNC(=O)C1CCN(C(=O)CCn2cccn2)CC1`, the Percent Effect came to 2.1%.
On the same count and under the same terms, the figure for `COCCNC(=O)[C@@H]1CC[C@@H]2[C@@H](CCN2Cc2cnn(C)c2)O1` is -7.81%; for `Cc1cc(C)n(CC2CCCN2C(=O)CCCc2ccccn2)n1` (stereo not given) it is 5.48%.
As for `Cc1nccc(-c2cccc(NCC(=O)N3CCNC3=O)c2)n1`, the Percent Effect is -11.7%.
For `O=C(c1cnco1)N1CCCC(Cc2cccc3ncccc23)C1` (stereo not given), the Percent Effect was 15.2%.
The same measure, in the same setting: the figure for `O=C(NCC(=O)N1CCCCC1)c1ccc(Cl)cc1I` is -6.27%; for `Cc1cncc(C2CCCN(C(=O)c3scnc3C)C2)n1` (stereo not given) it is 3.8%.
Still for that read-out and setting: for `COC1CCN(C(=O)Cc2csc(-c3ncccn3)n2)CC1` the value was 1.3%; for `CC(C)Cc1noc(CN2CCOC(Cn3cncn3)C2)n1` (stereo not given), 2.5%.
Turning to `Cc1nc(C)n(C2CCCN(C(=O)c3ccccc3C)C2)n1` (stereo not given), the Percent Effect was -0.257%.
On to `CCCc1ncc(C(=O)N2CCOC(c3nc(C)n[nH]3)C2)s1` (stereo not given), for which the Percent Effect is 4.69%.
Same read-out and setting: for `Cc1ccsc1[C@@H]1CCN(C(=O)c2cc3ccccc3[nH]2)C[C@H]1O` the value was 0.967%.
